The assay relates to VDR:RXRa (NR concentration 270 nM, RXRa partner concentration 90 nM). The experiment in a line: PBM binding z-score (relative to random genomic background probes); higher = stronger binding; sequences stand for … in GC…GCGATTGACAGCGTAGAATGAAGG
The procedure:
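Protein-binding microarray (Agilent 4x180K custom design, double-stranded 60-nt probes: 5' GC cap, 34-nt variable region, 24-nt constant primer region; full probe sequence given). Purified or IVT nuclear receptor:RXRα heterodimers (3:1 NR:RXRα, mostly 270:90 nM) or homodimers were incubated for 1 h in PBS with 2% milk and no ligand, then detected with Alexa488 antibodies. Fluorescence from o1-orientation probes (~5 replicates averaged) was converted to z-scores against 500 random hg19 background probes. Variable regions are seed direct-repeat (DR0–DR5) sites, all their single-nucleotide variants and half-site ablations.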
Sequence TCATATAGGTAAAAGGTGAAAGGCGGTGTGGTAA yielded a PBM binding z-score of 1.39.

GTACCAAGGTAAATAGGTCGTTGATGAGTAGGCG came in with a PBM binding z-score of 0.336.

CGTCAAAGTTCAACGAAGGTAACGTAAAGCACGC yielded a PBM binding z-score of 4.39.

For CCTGCTAGGTCATGTTCAGCTAATCTACAGTATG, the PBM binding z-score is 1.48.

For the sequence ACCTCTAGGTAAAGTTCAGTGAAAGATCGATAGA, the PBM binding z-score turned out to be 0.835.

In turn, GGAACGAGGCCAAGTTGATAGCAGAGTTTGATGG registered a PBM binding z-score of -0.548.

On to TCTTGTAGATCACCAGGTTAAGAAAGCTGGCCAA, for which the PBM binding z-score turned out to be 0.86.

Take ATATGTAGGTTAGCTGGGATCATTCAGACTAGGC: the PBM binding z-score is 0.919.

Sequence CCGACAGGGGCAAGGTTACCATAACGCACAGCCA displayed a PBM binding z-score of 0.616.

For ATATTTAGGTTATCGGGTCATTCAGTTTGCGCAT, the PBM binding z-score was determined as 5.35.

TAGCCTAGGTCATTCGGCCAGTATAGTACGCATC returned a PBM binding z-score of 2.24.

As to AGAATGAGGTTTAGATCAGGGAAACAGAATACAT, the PBM binding z-score was -0.225.

Sequence ACTATTAGTTGAGACGAGGGCAACGGATAGGTTG had a PBM binding z-score of 0.66.

As for TCGAGTAGGTTAGTCGGGGCATTCAGCCAACATA, the PBM binding z-score was determined as 2.07.

Turning to TAGCCTAGGTCATTCAGGGGCCAGTACAGAAAGC, the PBM binding z-score was 3.33.

AATACAGGGTCACTAGGCCAGAGGAGGTACGAAT showed a PBM binding z-score of 4.09.

With AGAATGAGGTTACCGAAGATCAGGGAAACGCTTG, the PBM binding z-score was determined as 1.53.

On to CTACCAAGGTGAACAAGGTCGGTGATTACTATTC, for which the PBM binding z-score turned out to be 4.17.

Take GCGACTGGGGCATCATCAGGTTACCATAACTTAA: the PBM binding z-score is 0.00777.

Sequence TTACCAAGGCGAAGGTCGTTGATCCCTCTGTAGA came in with a PBM binding z-score of 0.836.

Turning to CGATCTAGGTCAGAACAGGACAGTGAAGGATGAT, the PBM binding z-score amounted to 0.316.

On to ATATGTAGCTTACATCCGGGTCATTCAGGCTATG, for which the PBM binding z-score is 2.82.

GCTCGGAGGACTAGGTCAGAGCTTTGTCCGTAGA yielded a PBM binding z-score of -0.562.

CAGCCTAGGTCAGGGCCAGTATCGGAGGAACGTT had a PBM binding z-score of -0.0138.

Sequence ACTATTAGTTGAGACGAGGGCCACCGATAGGTTG returned a PBM binding z-score of -0.293.

TTGCCAAGGTGAGCTGAGGTCGTTGATCCAACTC returned a PBM binding z-score of 3.93.

Take CGTGCAAGGTCAAGGTCAGTGAAAGAGACTCGAA: the PBM binding z-score was found to be 4.83.

With TTACCAAGGTGAGCTGAGGACGTTGATCCAACTC, the PBM binding z-score came out at 0.98.

Sequence TAGCCTAGGTCAGATAGGGCCAGTATACGCTATA gave a PBM binding z-score of 1.11.

In turn, TAGCCTAGGTCATTCGGGCCAGTATAGTGTCGGC registered a PBM binding z-score of 3.94.

With ACTAGTTGGTCAGCTGAGGTCACACATAATTCGG, the PBM binding z-score worked out at 4.49.

Take GCCGCTAGGTCAACTGATGGTCAGCTAAAGCTCG: the PBM binding z-score was found to be 1.45.

In the case of ATCTCTAGGTAACAAGTTCGGTGAAAGAGAGGAC, the PBM binding z-score worked out at 0.955.

The sequence ACTATTAGTTGACTTAGGGCACCCGATACGACGC registered a PBM binding z-score of 0.0637.

In turn, AGAACCAGGGCAATGAGTTGATAGCACGGGTGGC yielded a PBM binding z-score of 3.6.

Sequence TGTACAGGGTCAAAGGCCAGAGTACGAATGTCGA had a PBM binding z-score of 4.59.

The sequence CAAACTAGGTCAAAGGGCAAAGTCGAGCCAACCA came in with a PBM binding z-score of 3.83.

In turn, ATCGAAAGGTCGACGATGTGAGTATACACCGTTT came in with a PBM binding z-score of 2.51.

As to TCTCGGAGGACACGAAGGTGAGAGCTTTCCAGAG, the PBM binding z-score was -0.377.

In turn, CCTGCTGGGCCACGAAAGGTCATTGATTCAGTGA came in with a PBM binding z-score of 4.08.

The record behind these values is the supplement of paper PMC6555819.
